Hits are enriched below; roughly 1.3% of the tested compounds scored in any of these assays.
LYPLA1 inh – LYPLA1 (human) inhibition in PME1 counter-screen; O75608; recombinant LYPLA1, FP-Rh probe fluorescence polarization; inhibition, % at 5.9 µM; 320,000 tested, 0.16% active;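 active means inhibition above the mean of all tested compounds plus 3 SD, set per campaign, cut at about 14% in these data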;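 further: inhibitors block serine hydrolase probe labeling of LYPLA1 so polarization falls; 0% = enzyme with DMSO and 100% = wells lacking LYPLA1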
LYPLA2 inh – LYPLA2 (human) inhibition in PME1 counter-screen | O95372 | inhibition, % at 5.9 µM | recombinant LYPLA2, FP-Rh probe fluorescence polarization | 320,000 tested, 0.38% active;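 active means inhibition above the screen-wide mean plus 3 SD, limit set per campaign, cut at about 26% in these data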;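 further: 0% = LYPLA2 with DMSO and 100% = wells lacking LYPLA2 enzyme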
Target sequence (O95372 whole entry, looked up): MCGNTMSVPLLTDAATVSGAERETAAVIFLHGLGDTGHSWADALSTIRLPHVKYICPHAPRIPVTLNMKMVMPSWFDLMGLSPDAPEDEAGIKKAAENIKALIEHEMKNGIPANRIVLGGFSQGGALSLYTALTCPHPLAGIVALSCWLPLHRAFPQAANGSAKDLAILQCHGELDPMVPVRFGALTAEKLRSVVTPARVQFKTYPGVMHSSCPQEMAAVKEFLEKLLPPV
Fam108B counter – blocks mouse Fam108B hydrolase in RBBP9 counter-screen; recombinant Fam108B, FP-Rh probe fluorescence polarization; inhibition, % at 9.51 µM; 300,000 tested, 0.33% active;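 active means inhibition above the screen mean inhibition plus 3 SD, computed separately per campaign, cut at about 18% in these data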;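 further: inhibitors lower polarization as less probe binds the enzyme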
PREPL inhibitor – human PREPL enzyme inhibition. Q4J6C6. recombinant PREPL, fluorescence polarization activity-based probe. inhibition, % at 5.96 µM. 320,000 tested, 0.68% active. AID 2751;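 further: 0% = enzyme with DMSO and 100% = wells lacking enzyme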
PME-1 primary – blocks human protein phosphatase methylesterase 1; recombinant PME-1, FP-Rh probe fluorescence polarization; 320,000 tested, 0.53% active; Q9Y570; inhibition, % at 5.9 µM;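 active means inhibition above the campaign mean of all compounds plus 3 SD, cut at about 26% in these data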;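 further: competitive labeling of PME-1 active site by serine hydrolase directed probe; 0% = PME-1 with DMSO and 100% = wells lacking PME-1 enzyme; inhibitors block probe labeling so polarization falls and inhibition rises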
Target sequence (Q9Y570 whole entry, looked up): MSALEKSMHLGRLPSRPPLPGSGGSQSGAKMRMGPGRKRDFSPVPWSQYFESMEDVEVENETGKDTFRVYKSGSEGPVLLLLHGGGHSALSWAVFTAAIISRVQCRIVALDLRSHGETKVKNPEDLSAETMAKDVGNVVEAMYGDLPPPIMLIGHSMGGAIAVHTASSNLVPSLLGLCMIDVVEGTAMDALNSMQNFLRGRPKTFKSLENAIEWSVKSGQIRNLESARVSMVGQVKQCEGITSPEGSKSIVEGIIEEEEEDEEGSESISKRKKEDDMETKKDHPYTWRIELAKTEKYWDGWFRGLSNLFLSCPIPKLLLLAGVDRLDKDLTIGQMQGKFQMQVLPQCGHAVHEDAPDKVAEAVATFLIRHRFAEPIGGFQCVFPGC
PREPL confirm – confirmation of human PREPL enzyme inhibitors | recombinant PREPL, fluorescence polarization activity probe | shares compounds with PREPL inhibitor | 2,000 tested, 67% active | inhibition, % at 5.96 µM;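 further: 0% = protein with DMSO and 100% = wells lacking protein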
Starred values were filed as active, the others as inactive; x = not tested or not shown. Unless noted, no stated cut-off is given here; in the data, active means inhibition above about 43%; inactive means the rest.

SMILES | LYPLA1 inh | LYPLA2 inh | Fam108B counter | PREPL inhibitor | PME-1 primary | PREPL confirm
Cc1c(S(=O)(=O)c2ccccn2)c(N)n(Cc2ccccc2)c1C | 1 | -2 | -6 | 29 | -7 | x
CC(=O)N1c2ccc(S(=O)(=O)N3CCC(C(=O)N4CCN(c5cccc(C(F)(F)F)c5)CC4)CC3)cc2CC1C (stereo not drawn) | -4 | 15 | -6 | 16 | -1 | x
Cc1ccccc1NC(=O)Cc1nc(COC(=O)c2ccc(S(C)(=O)=O)c([N+](=O)[O-])c2)cs1 | -18 | -22 | x | 24 | -18 | x
Cc1cccc(C(C)Nc2ccc([N+](=O)[O-])cn2)c1 (stereo not drawn) | -2 | 4 | 0 | -6 | -1 | x
Cc1ccc(OCC(O)Cn2c(=N)n(CCN3CCOCC3)c3ccccc32)cc1 (stereo not drawn) | 2 | -4 | 1 | 45* | -9 | 34
CCOC(=O)c1[nH]c2cc(OC)c(OC)cc2c1NC(=O)CN1CCN(c2ccc(OC)cc2)C(C)C1 (stereo not drawn) | -3 | 5 | 2 | 85* | 8 | 78*
Cc1cc2cc(CNC(=O)c3ccc(Br)o3)ccc2[nH]1 | -5 | 2 | 8 | 53* | 2 | 24
COc1cc(-c2nnc3sc(Cc4ccc(Cl)cc4)nn23)cc(OC)c1OC | -3 | -7 | -4 | 54* | 1 | 52*
O=c1c(-c2c(O)cc(O)c3c(=O)cc(-c4ccc(O)cc4)oc23)c(-c2ccc(O)cc2)oc2cc(O)cc(O)c12 | -25 | -22 | 8 | 1 | -8 | x
CCC(Cc1ccccc1)NS(=O)(=O)c1csc(C(N)=O)c1 (stereo not drawn) | -4 | -6 | 1 | 17 | 11 | x
COCCN1CCCC(CNCc2cn(C)nc2-c2ccc(Oc3ccccc3)cc2)C1 (stereo not drawn) | 2 | -1 | -2 | 43* | 5 | 32
COc1ccc(C2=Nn3c(nnc3-c3ccccc3F)SC2)cc1OCC1CC1 | x | x | x | 56* | x | -9
CCN(CC)CCCN1C=C2C(=O)C(C)(OC(=O)C3CCCC3)C(=O)C=C2C=C1c1ccsc1 (stereo not drawn) | -2 | 9 | 4 | 43* | -3 | 25
Cn1c(SCC(=O)N2CCOCC2)nc(O)cc1=O | 1 | 6 | -2 | 0 | -4 | x
CC(=O)N1CCC(=NNc2nc3ccccc3[nH]2)CC1 | -2 | -6 | 4 | 54* | -39 | 6
CC(=O)Nc1ccc(NC(=O)c2cccc3ccccc23)cc1 | 0 | 4 | 4 | 14 | 2 | x
CSc1ccc(-c2nc3cnccn3c2Nc2ccc3c(c2)OCO3)cc1 | -3 | 12 | 16 | 50* | 8 | 48*
Cc1ccc(Nc2c(-c3ccccn3)nc3cc(C)ccn23)cc1 | 5 | 1 | -1 | 74* | 6 | 58*
COc1ccc(-c2cn3c(C)c(C(=O)N4CCc5ccccc5C4)sc3n2)cc1 | -7 | 4 | 0 | 50* | -2 | 40
CCOC(=O)c1c(-c2ccc(-c3ccccc3)cc2)csc1NC(=O)C1C2CCC(O2)C1C(=O)O (stereo not drawn) | 3 | 18 | 1 | 51* | -1 | 55*
COC(=O)c1ccc2nc(C)cc(Nc3ccc(N(C)C)cc3)c2c1 | 0 | 2 | 5 | 50* | 2 | 42
COc1ccc(C2CC(=O)Oc3c(C(CCN4CCCC(C)C4)c4ccc(N(C)C)cc4)c(OC)cc(OC)c32)cc1 (stereo not drawn) | 2 | 11 | 4 | 44* | -5 | 60*
CC(C)(C)[C@H]1COC(=O)[C@H](Cc2ccc(F)cc2)CC/C=C/C[C@@H](CC(=O)N[C@H](CO)Cc2ccccc2)C(=O)N1 | x | x | x | 46* | x | 49*
Cc1ccc(C2CC(c3ccc(C)cc3)n3nc(N)nc3N2)cc1 (stereo not drawn) | 4 | 4 | 2 | 53* | 4 | 48*
O=C(C1=C[C@H](c2ccccc2)C[C@H](OCCCCO)O1)N1CCN(Cc2ccc3c(c2)OCO3)CC1 | -1 | 4 | 0 | 22 | 2 | x
SMILES | LYPLA1 inh | LYPLA2 inh | Fam108B counter | PREPL inhibitor | PME-1 primary | PREPL confirm
CC(CCc1ccccc1)NC(=O)CNC(=O)N1CC(=O)Nc2ccccc21 (stereo not drawn) | 0 | -9 | 2 | -7 | 5 | x
COc1cc2nc(N(CCN(C)C)C(=O)c3ccc4ccccc4c3)sc2cc1OC | 3 | 5 | 2 | 18 | -6 | x
CCn1c(CCCc2ccc(OC)c(C)c2)n[nH]c1=S | -2 | -4 | 5 | 9 | 6 | x
N#Cc1nc(/C=C/c2ccccc2)oc1NCCCN1CCOCC1 | 3 | 8 | 0 | 47* | 1 | 39
Cc1nc(Nc2ccc(C(=O)O)cc2)nc(Nc2ccc(C(=O)O)cc2)c1[N+](=O)[O-] | -1 | 0 | 3 | -5 | -5 | x
COc1ccc(N2CCN(c3cc(C)nc4ccc(OC)cc34)CC2)cc1 | 1 | 6 | -1 | 43* | 1 | 50*
CCOC(=O)N1CCC(NC(=O)C2CCN(C(=O)c3cc4oc(C)cc4n3Cc3c(F)cccc3Cl)CC2)CC1 | -1 | 0 | 0 | 55* | 9 | 52*
Cc1ncc([N+](=O)[O-])n1CC(=O)Nc1ccc(OC(F)(F)Cl)cc1 | 1 | 3 | -4 | -1 | -2 | x
Cc1ccc(Nc2c(-c3ccccc3)nc3cnccn23)cc1 | -1 | -1 | 5 | -12 | 3 | x
COc1cc2c(C#N)c(N3CCc4ccccc4C3)nc(N)c2c(N)n1 | -2 | -6 | 15 | 49* | 39* | 54*
Cc1ccc(S(=O)(=O)NC(=O)Nc2ccc(C)cn2)cc1 | -3 | -11 | -1 | 4 | -3 | x
COc1ccc(NS(=O)(=O)c2ccc(NN=Cc3ccc(C(=O)O)cc3)c([N+](=O)[O-])c2)cc1 | x | x | x | 45* | x | 40
N#Cc1c(Nc2ccccc2)sc(C(=O)c2ccccc2)c1N | 0 | 8 | 12 | 46* | 14 | 42
Cc1ccc(Nc2nc(NCCO)c3ccccc3n2)cc1C | -2 | -4 | 9 | 56* | -86 | 50*
COc1ccc(C2CC(c3cccc(Cl)c3)n3nc(N)nc3N2)cc1 (stereo not drawn) | 2 | 6 | 2 | 55* | 1 | 57*
CC(C)(C)[C@@H]1COC(=O)[C@H](Cc2ccc(F)cc2)C/C=C\C[C@@H](CC(=O)N(CCO)Cc2ccccc2)C(=O)N1 | x | x | x | 48* | x | 46*
C/C(=N/NC(=O)c1ccc(C)s1)c1cccc(NC(=O)c2ccoc2C)c1 | -7 | -3 | -4 | 9 | -5 | x
c1ccc(CNc2nc(-c3ccccn3)nc3ccccc23)cc1 | 1 | 1 | -1 | 67* | -3 | 64*
COc1ccccc1N1CCN(C(=O)CCN2C(=O)c3cccc4cccc(c34)C2=O)CC1 | 1 | 0 | 3 | 4 | -3 | x
O=C(N/N=C1\C/C(=N\NC(=O)c2ccncc2)c2ccccc21)c1ccncc1 | -5 | 1 | 18 | 46* | -2 | 10
Cc1cc(C)n(CCNC(=O)c2cc(COc3ccc4ncccc4c3)on2)n1 | 0 | 5 | -2 | -8 | -2 | x
CC(C)(C)NC(=S)Nc1ccc(Nc2ccccc2)cc1 | 1 | 3 | 1 | 59* | 1 | 10

Bioassay records from PubChem BioAssay.
